Measurements published in PubChem BioAssay (EPA / NIEHS).
Records with an inconclusive call do not appear. Active and inactive are the calls of the source. The calls were made as follows: active = hit-call score of the fitted dose curve at least 0.9, where 1 is the maximum; inconclusive = response in the unintended direction; inactive = score below 0.9.

Read-out: ABC Transporter (ABCB11), ABCB11 (gene 8647)
Assay: CLD_ABCB11_48hr: CellzDirect (CLD) Gene Expression Assay for ABC Transporter (ABCB11) at 48 hours (AID 2283697)
Procedure: CLD_48hr is a cell-based, multiplexed-readout assay that uses hepatocyte, a human liver primary cell, with measurements taken at 48 hours after chemical dosing in a 96-well plate.CLD_ABCB11_48hr is one of 16 assay component(s) measured or calculated from the CLD_48hr assay. It is designed to make measurements of mRNA induction, a form of inducible reporter, as detected with chemiluminescence signals by Quantitative Nuclease Protection Assay (qNPA) technology.Data from the assay component CLD_ABCB11_48hr was analyzed at the endpoint, CLD_ABCB11_48hr, in the positive analysis fitting direction relative to DMSO as the negative control and baseline of activity. Using a type of inducible reporter, gain-of-signal activity can be used to understand changes in the reporter gene as they relate to the gene ABCB11. Furthermore, this assay endpoint can be referred to as a primary readout. To generalize the intended target to other relatable targets, this assay endpoint is annotated to the transporter intended target family, where subfamily is ABC transporter.
Human hepatocyte cultures were treated daily for two consecutive days with fresh dosing solutions containing appropriate concentrations of the 320 ToxCast chemicals (chemical identities were blinded to CellzDirect and other ToxCast collaborators), vehicle control (0.2% DMSO), and positive control inducers as summarized in Table 1. Due to the large number of treatment groups and chemicals examined, the ToxCast chemicals were divided into two groups (spanning two independent cultures of hepatocytes from separate donor preparations (Hu778: ToxCast plates 1 and 2; Hu776: ToxCast plates 3 and 4). Each preparation of human hepatocyte cultures was treated with respective vehicle control, medium only control, set of six positive controls/reference chemicals for the five hepatic receptor pathways, and a subset of eight of the ToxCast chemicals (indoxacarb, pyrithiobac-sodium, norflurazon, cyhalofop-butyl, methomyl, thiram, acetochlor, and propiconazole). These replicate data, coupled with internal replicates designed within the blinded ToxCast chemical library, provided additional data to evaluate interindividual differences between hepatocyte preparations and their potential impact on chemical profiles.Cell morphology and integrity were evaluated using phase-contrast microscopy as an indicator of hepatocyte cell health (Tyson & Green, 1987). Cultures for each treatment group (i.e., media, vehicle [0.2% DMSO], positive control inducers [multiple concentrations], and the ToxCast chemicals [multiple concentrations]) were observed and cell morphology was assessed relative to vehicle control cultures at each harvest time point (0, 6, 24, or 48 h). […] Images were evaluated at the conclusion of the study to assess changes in cell integrity and account for the effects of chemical exposure on uncharacteristic changes in concentration-dependent gene expression profiles. The results from these determinations of apparent cytotoxicity were annotated (yes/no) alongside the corresponding qNPA data for reference.At the conclusion of each treatment period, hepatocyte cultures (96-well) were washed with 1 volume of HBSS, lysed by addition of 25 ul ArrayPlate lysis buffer (HTG, Tucson, AZ), and 70 ul/well of Denaturation Oil, denatured by incubation at 95C for 10 min, and frozen at approximately -70C until analysis by nuclease protection assay (qNPA) (Roberts et al., 2007). For qNPA analysis, cell lysates were thawed at 50C for approximately 30 min, qNPA probes were added, and samples were incubated at 95C for 10 min to begin the detection process by denaturing the target RNA, dissociating the duplexes and secondary structure hybridization. At the conclusion of the hybridization period, S1 nuclease reagent was added to each sample to digest all nonprotected nucleotides at 50C for 60-90 min. […]

SMILES	outcome	AC50
CCOP(=S)(OCC)Oc1ccc2c(C)c(Cl)c(=O)oc2c1	inactive	–
CCOP(=O)(OCC)Oc1cc(C)nc(C(C)C)n1	inactive	–
CN(C)NC(=O)CCC(=O)O	inactive	–
CCCCSP(=O)(SCCCC)SCCCC	inactive	–
CC(COc1ccc(Oc2ccccc2)cc1)Oc1ccccn1 (configuration not stated)	inactive	–
C=C(C)[C@H]1Cc2c(ccc3c2O[C@@H]2COc4cc(OC)c(OC)cc4[C@@H]2C3=O)O1	–	3.73 µM (active)
CCCOc1nn(C(=O)NS(=O)(=O)c2ccccc2C(=O)OC)c(=O)n1C	inactive	–
CCCCOC(=O)c1ccccc1C(=O)O	inactive	–
CC(C)=CC1C(C(=O)OCN2C(=O)C3=C(CCCC3)C2=O)C1(C)C (configuration not stated)	inactive	–
CCOP(=S)(Oc1cnc(C(C)(C)C)nc1)OC(C)C (configuration not stated)	inactive	–
CCCCOC(=O)[C@@H](C)Oc1ccc(Oc2ccc(C#N)cc2F)cc1	inactive	–
COP(=O)(OC)SCn1c(=O)oc2cc(Cl)cnc21	inactive	–
COP(=O)(NC(C)=O)SC (configuration not stated)	inactive	–
COc1cc(OC)nc(Sc2cccc(Cl)c2C(=O)O)n1	inactive	–
COc1cccc(C(=O)NN(C(=O)c2cc(C)cc(C)c2)C(C)(C)C)c1C	inactive	–
CC[C@H](C)[C@H]1O[C@]2(C=C[C@@H]1C)C[C@@H]1C[C@@H](C/C=C(\C)[C@@H](O[C@H]3C[C@H](OC)[C@@H](O[C@H]4C[C@H](OC)[C@@H](NC)[C@H](C)O4)[C@H](C)O3)[C@@H](C)/C=C/C=C3\CO[C@@H]4[C@H](O)C(C)=C[C@@H](C(=O)O1)[C@]34O)O2	inactive	–
CCC(=NOC/C=C/Cl)C1=C(O)CC(C2CCOCC2)CC1=O (configuration not stated)	inactive	–
C[N+]1(C)CCCCC1	inactive	–
CC1=NNC(=O)N(/N=C/c2cccnc2)C1	inactive	–
N#CSCSC#N	inactive	–
CCOP(=O)(SC(C)CC)N1CCSC1=O (configuration not stated)	inactive	–
O=c1ccc(=O)[nH][nH]1	inactive	–
COP(=O)(OC)C(O)C(Cl)(Cl)Cl (configuration not stated)	inactive	–
CCCSP(=O)(OCC)Oc1ccc(Br)cc1Cl (configuration not stated)	inactive	–
CN(C)[C@@H]1C(=O)C(C(N)=O)=C(O)[C@@]2(O)C(=O)C3=C(O)c4c(O)cccc4[C@@](C)(O)[C@H]3[C@H](O)[C@@H]12	inactive	–
CN(C)C(=O)Nc1cccc(C(F)(F)F)c1	inactive	–
CCOC(=O)CC(SP(=O)(OC)OC)C(=O)OCC (configuration not stated)	inactive	–
